Experimental findings from PubChem BioAssay (Tox21) are described below.

Assay [1] in a line: qHTS assay to test for compound auto fluorescence at 535 nm (green) in HEK293 cells (AID 720680).
Assay [2] in a line: qHTS assay to test for compound auto fluorescence at 460 nm (blue) in HEK293 cell free culture (AID 720681). The method, boiled down: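 Blue fluorescence (Ex 405/Em 460 nm, triamterene-equivalent) was read immediately after pin transfer of compound or DMSO into medium (DMEM, 10% FBS) without cells.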
(In qHTS, concentration-response curves come from the screen itself.)

Assay [3] is described as follows: qHTS assay to test for compound auto fluorescence at 535 nm (green) in HEK293 cell free culture (AID 720682). The method, boiled down: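 No cells present: wells hold DMEM supplemented with 10% FBS, into which compound or vehicle is pinned. Green emission is then recorded (485 nm excitation, 535 nm emission) and scaled to fluorescein.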
A short description of assay [4]: qHTS assay to test for compound auto fluorescence at 590 nm (red) in HEK293 cell free culture (AID 720683). The method, boiled down:
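Red-channel autofluorescence of compounds in culture medium (DMEM, 10% FBS), no cells, measured at 540/590 nm. Rose Bengal sodium is the reference fluorophore for equivalence.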

The nature of assay [5]: qHTS assay to test for compound auto fluorescence at 590 nm (red) in HepG2 cell free culture (AID 720684). A digest of the protocol:
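Steps: dispense MEM/10% FBS medium, no cells; pin compound or DMSO vehicle; read red channel, Ex/Em 540/590 nm. Output given as Rose Bengal sodium equivalents.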

Assay [6] can be described thus: qHTS assay to test for compound auto fluorescence at 460 nm (blue) in HepG2 cell free culture (AID 720685). A digest of the protocol: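 Compound (23 nL) or DMSO pinned into cell-free MEM with 10% FBS; blue fluorescence read at 405/460 nm excitation/emission, expressed as auto-fluorescence equivalency to triamterene.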
Assay [7] can be described thus: qHTS assay to test for compound auto fluorescence at 535 nm (green) in HepG2 cell free culture (AID 720686).
Assay [8] has as its target Glucocorticoid receptor (Homo sapiens) (UniProt P04150). The assay can be described thus: qHTS assay to identify small molecule agonists of the glucocorticoid receptor (GR) signaling pathway (AID 720691; active = well fitted activation curve with a large enough effect in the signal ratio in the repeat runs, not every such curve was filed as active; inconclusive = weak or mixed curves, or effect the other way; inactive = no such curve, though single readings can be large or run the other way; the % refers to the signal ratio; also: potency is read from the fitted curve at half-maximal effect). Particulars: GR-bla HeLa, beta-lactamase reporter ratio, 18 h; activation: at 62.4 µM (top of the series). The method, boiled down: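 Agonist mode in a HeLa line carrying a GRE-controlled beta-lactamase reporter. Compounds act for 18 h at 37 C before a 2 h room-temperature FRET substrate step and fluorescence reading.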

The target is the same in assay [9]. Description: qHTS assay to identify small molecule antagonists of the glucocorticoid receptor (GR) signaling pathway (AID 720692; active = well fitted inhibition curve with a large enough effect in the signal ratio in the repeat runs, not every such curve was filed as active; inconclusive = weak or mixed curves, or effect the other way; inactive = no such curve, though single readings can be large or run the other way; the % refers to the signal ratio; also: potency is read from the fitted curve at half-maximal effect). A digest of the protocol:
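Cells plated, rested 4 h at 37 C/5% CO2; compounds in DMSO pin-transferred; dexamethasone added to 5 nM final; 18 h at 37 C; B/G FRET substrate added, 2 h room temperature; fluorescence measured.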

Assay [10] is described as follows: qHTS assay to test for compound auto fluorescence at 460 nm (blue) in HepG2 cells (AID 720687). Also: potency is read from the fitted curve at half-maximal effect. The method, boiled down: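 Blue-channel autofluorescence (Ex/Em 405/460 nm, triamterene-equivalent) was measured after 1 hr compound exposure at 37 C, 5% CO2. Cells were HepG2, plated overnight at 37 C in MEM plus 10% FBS.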

The structures appear in SMILES notation. The source holds several records for some structures; these can differ, active in one and inactive in another. The source made the active and inactive calls. Unless noted, calls follow the shape of the dose curve; as a rule, active = well fitted curve in the direction sought with a large enough effect in the repeat runs; inconclusive = weak or mixed curves; inactive = flat fitted curve, though single readings scatter.
Tags tell the direction and shape of the fitted curve or compound fluorescence and quenching.

Glucocorticoid receptor (Homo sapiens), sequence (P04150 whole entry, looked up): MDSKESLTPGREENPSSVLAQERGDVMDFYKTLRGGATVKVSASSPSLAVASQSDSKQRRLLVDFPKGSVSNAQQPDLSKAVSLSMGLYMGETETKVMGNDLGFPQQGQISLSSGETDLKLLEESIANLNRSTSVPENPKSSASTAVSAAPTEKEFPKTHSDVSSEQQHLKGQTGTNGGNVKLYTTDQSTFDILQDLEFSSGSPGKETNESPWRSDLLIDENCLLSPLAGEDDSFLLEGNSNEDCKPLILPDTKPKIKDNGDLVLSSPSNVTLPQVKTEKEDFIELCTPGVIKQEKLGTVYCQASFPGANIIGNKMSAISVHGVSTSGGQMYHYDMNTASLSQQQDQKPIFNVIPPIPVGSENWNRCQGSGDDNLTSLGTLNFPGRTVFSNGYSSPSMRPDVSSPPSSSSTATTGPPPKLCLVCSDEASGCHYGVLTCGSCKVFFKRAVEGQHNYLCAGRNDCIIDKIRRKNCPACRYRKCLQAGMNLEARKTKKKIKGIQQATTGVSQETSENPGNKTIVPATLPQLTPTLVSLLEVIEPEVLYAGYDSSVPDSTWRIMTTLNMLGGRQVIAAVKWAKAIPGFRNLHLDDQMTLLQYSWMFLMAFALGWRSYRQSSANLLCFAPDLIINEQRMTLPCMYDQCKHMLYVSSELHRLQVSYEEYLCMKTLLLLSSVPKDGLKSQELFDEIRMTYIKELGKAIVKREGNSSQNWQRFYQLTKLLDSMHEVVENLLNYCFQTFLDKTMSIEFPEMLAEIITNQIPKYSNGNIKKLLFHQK

On to `NC(N)=NCC1COC2(CCCCC2)O1` (stereo not given), for which the outcome in assay [1], in assay [3], in [4] and in [5] was inactive. The Potency result in assay [2], in assay [6], in [7], in [8] and in assay [9] was “inactive” each time.

`CCCCCCOC(=O)c1cccnc1`: the call in [1], in assay [3], in [4] and in [5] was inactive. Besides, the Potency entry in [2], in [6], in [7] and in assay [8] was “inactive” in each case.

Take `CN1CCN(c2ccccc2/C=C2\SCCN(c3ccc(Cl)c(Cl)c3)C2=O)CC1`: the result in assay [1], in [3], in assay [4] and in assay [5] was inactive. Besides, the Potency entry in assay [2], in assay [7] and in [10] was “inactive” throughout.

For the molecule `C=C1C(=C/C=C2\CCC[C@]3(C)[C@@H]([C@H](C)CCCC(C)C)CC[C@@H]23)C[C@@H](O)C[C@@H]1O`, the call in [1], in assay [3], in [4] and in [5] was inactive. For the same molecule, the Potency entry in assay [2], in assay [6], in assay [7] and in assay [10] was “inactive” throughout. Besides, the Potency in assay [9] is 8.49 µM (active).

For `COC(=O)C[C@](O)(CCCC(C)(C)O)C(=O)O[C@@H]1C(OC)=CC23CCCN2CCc2cc4c(cc2[C@H]13)OCO4` (stereo not given in full), the result in [1], in assay [3], in [4] and in assay [5] was inactive. For the same molecule, the Potency entry in assay [2], in assay [6], in assay [7] and in assay [10] was “inactive” each time. For the same molecule, the Potency in assay [9] is 0.169 µM (active).

As to `CC(=O)OCC(=O)[C@@]1(O)CC[C@H]2[C@@H]3C[C@H](C)C4=CC(=O)C=C[C@]4(C)[C@H]3[C@@H](O)C[C@@]21C`, the call in [1], in assay [3], in assay [4] and in [5] was inactive. In addition, the Potency result in [2], in assay [7] and in [10] was “inactive” in each case. In assay [8], the Potency is 0.134 µM [inconclusive] (active).

Consider `CCCCCN=C(N)N/N=C/c1c[nH]c2ccc(OC)cc12`, for which the outcome in [1], in assay [3], in assay [4] and in assay [5] was inactive. Besides, the Potency entry in assay [2], in assay [7], in assay [10], in [8] and in [9] was “inactive” throughout.

Turning to `O=P(O)(O)OP(=O)(O)OP(=O)(O)O`, the result in assay [1], in assay [3], in assay [4] and in [5] was inactive. Moreover, the Potency result in assay [2], in assay [7], in [8] and in [9] was “inactive” in each case.

Consider `O=C1OC(O)C(C(Cl)Cl)=C1Cl` (stereo not given), for which the outcome in [1], in assay [3], in assay [4] and in assay [5] was inactive. Also, the Potency entry in assay [2], in assay [7] and in assay [10] was “inactive” in each case. Further, the Potency in assay [9] was 25.3 µM (active).

Regarding `CS(=O)(=O)c1ccc([C@@H](CC2CCCC2)C(=O)Nc2cnccn2)cc1Cl`, the call in [1], in assay [3], in assay [4] and in [5] was inactive. The Potency result in [6], in [7] and in [10] was “inactive” throughout.

Turning to `CC(C)(O/N=C(\C(=O)N[C@@H]1C(=O)N2C(C(=O)[O-])=C(C[n+]3ccccc3)CS[C@H]12)c1csc(N)n1)C(=O)O`, the molecule was classed as inactive in [1], in [3], in assay [4] and in [5]. Moreover, the Potency result in assay [2], in [7], in assay [10] and in assay [8] was “inactive” throughout.

With `CCCOC(=O)c1ccc(O)cc1`, the molecule was classed as inactive in assay [1], in [3], in [4] and in assay [5]. Further, the Potency result in [2], in assay [7], in assay [10] and in assay [8] was “inactive” each time.

Consider `COc1cc(/C=C/C(=O)CC(=O)/C=C/c2ccc(O)c(OC)c2)ccc1O`, for which the molecule was called inactive in [1], in assay [3], in [4] and in assay [5]. Besides, the Potency entry in [2], in assay [7] and in [8] was “inactive” in each case. Further, the Potency is 39.8 µM [fluorescent] (active) in [10]; 23.9 µM (active) and inactive in assay [9].

`CCN(CC)CC#CCOC(=O)C(O)(c1ccccc1)C1CCCCC1` (stereo not given): the result in assay [1], in assay [3], in assay [4] and in assay [5] was inactive. Moreover, the Potency result in assay [2], in assay [7], in [10], in assay [8] and in assay [9] was “inactive” throughout.

`Cc1cccc(C)c1NC(=O)C1CCCCN1C` (stereo not given): the call in assay [1], in assay [3], in assay [4] and in [5] was inactive. Besides, the Potency result in assay [2], in assay [7], in [8] and in assay [9] was “inactive” in each case.

For the molecule `CNC(=O)OCc1cccc(COC(=O)NC)n1`, the outcome in [1], in assay [3], in [4] and in [5] was inactive. Further, the Potency entry in assay [2], in [7], in assay [10], in assay [8] and in assay [9] was “inactive” each time.

As to `C[S+](C)CCC(N)C(=O)O` (stereo not given), the molecule was called inactive in assay [1], in assay [3], in [4] and in assay [5]. In addition, the Potency result in [2], in assay [7], in [10] and in assay [8] was “inactive” throughout.

Take `CCOc1ccc(NC(=S)Nc2ccc(OCC)cc2)cc1`: the outcome in assay [1], in assay [3], in assay [4] and in assay [5] was inactive. Moreover, the Potency result in assay [2], in [7] and in assay [10] was “inactive” in each case.

For the molecule `CC1(C)S[C@@H]2[C@H](NC(=O)[C@H](N)c3ccc(O)cc3)C(=O)N2[C@H]1C(=O)O`, the call in assay [1], in [3], in [4] and in assay [5] was inactive. Further, the Potency entry in assay [7] and in assay [10] was “inactive” throughout.

Consider `Nc1nc(/C(=C/CC(=O)O)C(=O)N[C@@H]2C(=O)N3C(C(=O)O)=CCS[C@H]23)cs1`, for which the molecule was classed as inactive in assay [1], in assay [3], in [4] and in [5]. Moreover, the Potency entry in assay [2], in assay [7], in [10] and in assay [8] was “inactive” each time.

Turning to `C=CCN1C(=O)C(CC(C)C)NC1=S` (stereo not given), the outcome in [1], in assay [3], in assay [4] and in assay [5] was inactive. In addition, the Potency entry in assay [2], in [7], in [10] and in assay [8] was “inactive” in each case.

As for `SC1CCCCC1`, the result in assay [1], in [3], in [4] and in assay [5] was inactive. Also, the Potency entry in assay [2], in assay [7], in assay [10] and in [8] was “inactive” in each case.

`CC(C)c1ccc2sc3ccccc3c(=O)c2c1`: the outcome in assay [1], in assay [3], in assay [4] and in assay [5] was inactive. Besides, the Potency result in [7], in [8] and in assay [9] was “inactive” each time.
